Shown are actives, neighbours in structure and some others; about 1.7% of the full set was active somewhere.
CCHF vOTU inh-1: CCHFV vOTU protease inhibition | Pep-AMC fluorescence | inhibition, % at 11.5 µM | 0.55% of 370,000 active | AID 651958
VHR inh abs: blocks human VHR1 dual specificity phosphatase. recombinant VHR phosphatase, pNPP absorbance. inhibition, % at 13.3 µM. 0.52% of 290,000 active. AID 1654; in the data active means inhibition above about 50%
Target sequence (P51452 whole entry, looked up): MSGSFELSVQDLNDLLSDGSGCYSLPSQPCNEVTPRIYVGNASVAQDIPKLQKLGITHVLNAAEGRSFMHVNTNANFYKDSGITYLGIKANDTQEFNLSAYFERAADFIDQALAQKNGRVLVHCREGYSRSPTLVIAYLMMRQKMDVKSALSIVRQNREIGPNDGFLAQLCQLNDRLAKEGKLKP
SSB-PriA inh: inhibitors of Klebsiella pneumoniae PriA binding to SSB C-terminal tail; AlphaScreen SSBct-PriA binding, biotinylated peptide; inhibition, % at 33 µM; 0.6% of 430,000 active; in the data active means inhibition mostly above about 37%, no sharp cut-off; inactive means mostly below about 20%
RecA intein inh: blocks M. tuberculosis RecA intein splicing. P9WHJ3. cell-free RecA intein splicing, fluorescence. inhibition, % (concentration not given with the values). 0.75% of 290,000 active. AID 2221; in the data active means inhibition above about 30%
3CLpro inhibitor: SARS-CoV 3CLpro protease inhibition | 0.14% of 290,000 active | P0C6X7 | AID 1706 | inhibition, % at 6 µM | recombinant SARS-CoV 3CLpro, quenched FRET peptide cleavage; in the data active means inhibition above about 12%
CCHF vOTU inh-2: confirmation of CCHF virus vOTU protease inhibitors; 17% of 1,900 active; inhibition, % at 11.5 µM; shares compounds with CCHF vOTU inh-1; Recombinant CCHFV vOTU, Pep-AMC fluorescence
Hits are given with their value; - = inactive; . = not tested or not shown. Unless noted, no stated cut-off is given here; in the data, active means inhibition above about 30%; inactive means the rest.

SMILES	CCHF vOTU inh-1	VHR inh abs	SSB-PriA inh	RecA intein inh	3CLpro inhibitor	CCHF vOTU inh-2
OC(c1ccc(Cl)c(Cl)c1)c1ncc(-c2ccc(Cl)cc2)[nH]1 (stereo not drawn)	-	.	.	.	.	.
COC1=CC(=O)c2c(ccc3ncnc(N)c23)C1=O	110.0	.	-	.	.	108.3
Oc1c(Br)cc(Br)cc1CNc1cccc2cccnc12	116	-	-	-	-	-
O=C(CCc1ccc(S(=O)(=O)N2CCOCC2)cc1)Nc1ccc(F)c(F)c1F	34.7	.	-	.	.	-
CC(=O)C(N=Nc1cc(C)ccc1O)=C(C)O	.	.	-	.	.	.
CCCCCCCCCCOC(=O)Cn1c(COc2ccc(Cl)cc2)[n+](C)c2ccccc21	46	-	-	-	-	56
Cc1onc(-c2c(Cl)cccc2Cl)c1C(=O)Nc1ccc2c(c1)OCCO2	-	-	-	.	-	.
O=[N+]([O-])c1ccccc1S(=O)(=O)N1CCc2ccccc2C1	-	-	-	-	-	.
O=C(c1cccnc1)N1CCCC[C@H](c2ccc(Cl)cc2)C1	.	.	-	.	.	.
CCCCCCCCN1C(=O)[C@@H](CC(=O)NCc2ccc(C)o2)C[C@@]2(C(=O)OC)C1=C[C@H](C1CCCC1)O[C@@H]2C	30	.	.	.	.	-
O=C1OC2(CCN(C(=O)c3cccc(Cl)c3)CC2)c2ccccc21	.	.	-	.	.	.
O=S(=O)(Cc1ccccc1)NCC1(c2ccc(F)cc2)CC1	.	.	-	.	.	.
O=c1ccc2cc3c([nH]c4ccc(Br)cc43)oc-2c1O	32	-	.	-	-	-
CCOc1ccccc1NC(=O)COC(=O)c1ccccc1SCC(=O)N1CCCC1	37	.	-	-	.	-
COc1ccc2ccccc2c1C1N(c2ccc(F)cc2)C(=O)C2CCCN21 (stereo not drawn)	.	.	-	.	.	.
COc1cnc(-c2ccccn2)nc1Oc1ccccc1Cl	-	-	-	-	-	.
Cc1cc(OC2CN(C(=O)c3c(-c4ccccc4Cl)noc3C)C2)cc(=O)o1	.	.	-	.	.	.
Cc1ccc(S(=O)(=O)NN=Cc2c(O)ccc3ccccc23)cc1	-	.	.	.	.	.
Cc1nn([C@H]2CCS(=O)(=O)C2)c(C)c1N1CCN(S(=O)(=O)c2cccc(Cl)c2C)CC1	.	.	-	.	.	.
Cc1nc2scc(C)n2c(=O)c1S(=O)(=O)Nc1ccc(OC(F)(F)F)cc1	40	-	-	-	-	-
Cc1cc(OCc2cc(C(=O)N(C)CCc3cnn(C)c3)no2)cc(C)c1Cl	-	-	-	-	-	.
COC(=O)c1ccc(N=NNc2ccc(C(=O)OC)cc2)cc1	33	-	-	-	-	-
COC(=O)C1OC2(OC1C(=O)OC)c1ccccc1-c1ccccc12 (stereo not drawn)	-	-	-	-	-	.
CCOC(=O)C(C=Nc1nc(-c2ccccc2)c(C(=O)Nc2cccc(C(F)(F)F)c2)s1)C(=O)OCC	.	.	-	.	.	.
CCCCCCCCN1C(=O)[C@@H](CC(=O)N2CCOCC2)C[C@@]2(C(=O)OC)C1=C[C@H](C(C)(C)C)O[C@@H]2C	31	.	.	.	.	-
SMILES	CCHF vOTU inh-1	VHR inh abs	SSB-PriA inh	RecA intein inh	3CLpro inhibitor	CCHF vOTU inh-2
Cc1ccc(CNC(=O)C2CCC(CNS(=O)(=O)c3cccc4cccnc34)CC2)cc1 (stereo not drawn)	-	-	-	-	-	.
CCOC(=O)/C=C1\CN(Cc2cc(OC)c(OC)c(OC)c2)S(=O)(=O)c2ccc(C(F)(F)F)cc21	32.6	-	-	-	-	-
COc1ccc(C)cc1-n1cnc2sc(C)c(C)c2c1=O	30.1	.	.	.	.	-
CC1(C)OC2OC(C(=O)Nc3cc(F)ccc3F)C3OC(C)(C)OC3C2O1 (stereo not drawn)	.	.	-	.	.	.
Oc1ccc(Cl)cc1CNc1cccc2cccnc12	102	-	-	-	-	-
Cc1nc2scc(C)n2c(=O)c1S(=O)(=O)Nc1ccc(N2CCOCC2)c(Cl)c1	-	-	-	-	-	.
COc1ccc2oc(C(=O)Nc3ccc(F)cc3)cc(=O)c2c1	.	.	-	.	.	.
Cc1ccccc1NC(=O)CSc1ccc(NC(=O)c2ccccc2F)nn1	.	.	-	.	.	.
O=C(CSc1nc(=O)n(CCCN2CCOCC2)c2c1CCC2)Nc1ccc(F)cc1F	32	.	-	-	.	-
C=CCC[C@@H](Cc1ccc(F)cc1)C(=O)OC[C@@H](NC(=O)[C@@H](CC=C)CC(=O)N(CCO)Cc1ccccc1)c1ccccc1	34.5	.	-	.	.	-
COc1ccc(NC(=O)CCCSc2ccc(F)cc2)cc1	.	.	-	.	.	.
Cc1cc2oc(C(=O)Nc3sc4c(c3C#N)CCCC4)c(C)c2cc1C	.	.	-	.	.	.
O=C(c1ccco1)[C@@H]1[C@@H]2C(=O)N(c3ccc(F)cc3)C(=O)[C@@H]2C2c3ccccc3C=CN21 (stereo partly drawn)	86	-	.	-	-	40
CCN(CC)C(=O)[C@H]1C[C@H](CC(=O)NCc2cccc(C(F)(F)F)c2)C(=O)N2CCc3c([nH]c4ccc(Cl)cc34)[C@]12C	31.6	.	-	.	.	-
